Screens from PubChem BioAssay.
Methyltransferases = Primary Screen for Target Class Profiling of Small Molecule Inhibitors of Methyltransferases; purified enzyme, MTase-Glo SAH luminescence; hits give low values; calls only at 40 µM; 25,000 compounds, 3.9% hits; call rule not given here
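Each enzyme was reacted with SAM and its substrate, with compounds tested once at 40 uM; SAH formed was read by MTase-Glo luminescence.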
Calls only. The sample as a whole holds a higher share of hits than the screen did.

What do the screens show for `COc1ccccc1CCNC(=O)c1cc2n(n1)CC(C)(C(=O)NC1CCCCCC1)N(C)C2=O` (stereo not drawn)?
Methyltransferases: inactive

Results for C=C1C(=O)O[C@@H]2/C=C(\CO)CC/C=C(\CO)[C@H](OC(C)=O)C(OC(=O)C(C)CC)C12 (stereo partly drawn) ?
Methyltransferases: inactive

How did CCc1ccc(NC(=O)Cn2c(=O)oc3cc(S(=O)(=O)N4CCCC4)ccc32)cc1 do in these assays?
Methyltransferases: inactive

How did CN(C)CCN1C(=O)c2cc3occc3n2CC1(C)C(=O)NC1CCCCC1 (stereo not drawn) do in these assays?
Methyltransferases: inactive

How did CCOC(=O)c1cc2n(n1)CC(C)(C(=O)NC1CCCCCC1)N(c1ccc(C)cc1)C2=O (stereo not drawn) do in these assays?
Methyltransferases: inactive

What do the screens show for `COc1ccccc1CNC(=O)c1ccc2c(=O)nc3c(-c4ccc(Cl)cc4)n[nH]n3c2c1`?
Methyltransferases: inactive

Results for CC1(C(=O)NC2CCCCCCC2)Cn2c(ccc2-c2ccccc2)C(=O)N1Cc1ccc(F)cc1 (stereo not drawn) ?
Methyltransferases: inactive

What do the screens show for `COc1ccc2c(c1)c(NC(C)=O)c1n2CC(C)(C(=O)NC2CCCC2)N(CCC(C)C)C1=O` (stereo not drawn)?
Methyltransferases: inactive

How did Cn1cccc1CN1C[C@@H](CO)[C@H](c2ccncc2)C1 do in these assays?
Methyltransferases: inactive

What do the screens show for `CCOc1ccc(N2C(=O)c3nc4ccccc4n3CC2(C)C(=O)NCc2ccccc2)cc1` (stereo not drawn)?
Methyltransferases: inactive

Results for COc1ccc(-c2n[nH]n3c2nc(=O)c2ccc(C(=O)NCc4ccc5c(c4)OCO5)cc23)cc1 ?
Methyltransferases: inactive

How did Cc1cccc(Cn2nc(C3CCCNC3)n(-c3ccccc3)c2=O)c1 (stereo not drawn) do in these assays?
Methyltransferases: inactive

What do the screens show for `Cc1ccccc1CNC(=O)Cn1ccc2cc(S(=O)(=O)N3CCC(C)CC3)ccc21`?
Methyltransferases: inactive

How did CC1=C2CC3C(CCC3(C)O)C(C)(O)CC2OC1=O (stereo not drawn) do in these assays?
Methyltransferases: active

How did Cc1cccc(-c2nnn3c2nc(N2CCCC2)c2ccccc23)c1 do in these assays?
Methyltransferases: inactive

Results for Nc1ncnc2c1c(I)cn2C1OC(CO)C(O)C1O (stereo not drawn) ?
Methyltransferases: active

What do the screens show for `COc1ccccc1NC(=O)CSc1nnc2n(C)c(=O)c3ccc(C(=O)NC4CCCC4)cc3n12`?
Methyltransferases: inactive

How did O=C(/C=C/c1ccccc1)OC[C@H]1O[C@@H](OC(=O)c2cc(O)c(O)c(O)c2)[C@H](O)[C@@H](O)[C@@H]1O do in these assays?
Methyltransferases: active

What do the screens show for `COc1ccc(-c2n[nH]n3c2nc(=O)c2ccc(C(=O)NC4CCCCC4)cc23)cc1`?
Methyltransferases: inactive

What do the screens show for `CCn1c(=O)n(CC)c2cc(S(=O)(=O)N3CCN(c4ccc(C)cc4C)CC3)ccc21`?
Methyltransferases: inactive

What do the screens show for `O=C(NCCNC(=O)c1cccnc1)c1cccnc1`?
Methyltransferases: inactive

Results for CCc1cc2c(cc3n2CC(C)(C(=O)NC2CCCCCC2)N(C2CCCC2)C3=O)s1 (stereo not drawn) ?
Methyltransferases: inactive

What do the screens show for `Cc1ccc(CN2CCN(Cc3ccc(=O)n(C)c3)CC2)cc1`?
Methyltransferases: inactive

How did Cc1ccc(NC(=O)CSc2nnc3[nH]c(=O)c(C(C)(C)C)nn23)c(C)c1 do in these assays?
Methyltransferases: inactive

How did CC(C)Oc1ccc(CN2C(=O)c3nc4ccccc4n3CC2(C)C(=O)NC2CCCCC2)cc1 (stereo not drawn) do in these assays?
Methyltransferases: inactive

How did O=C1c2ccccc2C(=O)c2c(NCCc3ccc(O)cc3)ccc(NCCc3ccc(O)cc3)c21 do in these assays?
Methyltransferases: active

How did CC(C)(C)Cn1c(N)nc2ccc(-c3[nH]c(C(C)(C)C)nc3-c3ccc(F)cc3)nc21 do in these assays?
Methyltransferases: active

Results for O=C1CCCN1c1ccc(CN2CC(=O)N(Cc3ccccc3F)c3ccccc3S2(=O)=O)cc1 ?
Methyltransferases: inactive

How did CCOC(=O)CNC(=O)C1(C)Cn2c(ccc2-c2ccco2)C(=O)N1Cc1ccc2c(c1)OCO2 (stereo not drawn) do in these assays?
Methyltransferases: inactive

Results for COc1cccc([S+](=O)([O-])N2CCC23Cc2ccccc2NC3=O)c1 (stereo not drawn) ?
Methyltransferases: inactive

How did Oc1cc2c(cc1O)C(c1ccccc1)CNCC2 (stereo not drawn) do in these assays?
Methyltransferases: active

What do the screens show for `CC1(C(=O)NC2CCCCCC2)Cn2c(ccc2-c2ccco2)C(=O)N1CCc1cccc(Cl)c1` (stereo not drawn)?
Methyltransferases: inactive

Results for Cc1ccc(C)c(N2CCN(S(=O)(=O)c3cc4c(cc3C)n(C)c(=O)n4C)CC2)c1 ?
Methyltransferases: inactive
